The results in this text go back to PubChem BioAssay AID2521 (Sanford-Burnham Center for Chemical Genomics, 2010).

The whole screen tested about 330,000 compounds, of which about 1,100 (0.33%) were called active.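 The calls were made as follows: active = inhibition above about 40% at 20 µM (limit read from the data); inactive = the rest.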 The sample as a whole holds a higher share of actives than the screen did.

Sequence of Apelin receptor (Homo sapiens) (P35414 whole entry, looked up): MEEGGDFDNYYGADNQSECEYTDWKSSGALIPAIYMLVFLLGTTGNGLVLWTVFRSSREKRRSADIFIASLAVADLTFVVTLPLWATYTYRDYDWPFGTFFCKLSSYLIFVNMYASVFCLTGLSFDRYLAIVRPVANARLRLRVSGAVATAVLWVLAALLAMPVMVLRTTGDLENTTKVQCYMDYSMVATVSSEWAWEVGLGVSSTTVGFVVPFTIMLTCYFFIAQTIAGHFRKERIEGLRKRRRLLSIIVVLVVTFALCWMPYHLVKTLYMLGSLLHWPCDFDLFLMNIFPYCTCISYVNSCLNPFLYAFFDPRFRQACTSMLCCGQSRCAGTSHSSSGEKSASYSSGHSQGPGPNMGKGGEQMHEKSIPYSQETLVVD

This test has as its target Apelin receptor (Homo sapiens) (UniProt P35414). The test is described as follows: antagonists of human apelin receptor APJ, primary screen, CHO-K1 cells, beta-arrestin complementation, luminescence (AID 2521).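 Also: cells challenged with 10 nM apelin-13 agonist together with compound; plate controls were apelin-13 plus DMSO wells for no effect and DMSO wells lacking apelin-13 for full effect.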 Conditions: at 20 µM, stronger effect = higher value.
Broadly, the inhibition is the relative decrease from the control value, in per cent. As to `CCOC(=O)N/N=C/c1cccnc1`, the inhibition is 11.3% (inactive). Take `COc1ccc(N2CC(NS(=O)(=O)c3ccc4ccccc4c3)CC2=O)cc1` (stereo not given): the inhibition is 1.28% (inactive).

As for `O=C(CCl)NNc1cccc(Cl)n1`, the inhibition is 47.2% (active). Under `O=C(COC(=O)CCc1nc2ccccc2c(=O)[nH]1)Nc1ccc(N2CCOCC2)cc1` stands 5.92% (inactive); under `NS(=O)(=O)c1ccc(CCNS(=O)(=O)c2cccc3cccnc23)cc1`, -8.92% (inactive); under `CCc1nc2cccnc2n1-c1ccc(C(=O)O)cc1`, 1.09% (inactive).

For the molecule `O=C1C=C(c2ccccc2)CCC1`, the inhibition was 14.7% (inactive).

For the molecule `COc1ccc(N2CCN(C(=O)CCSCc3ccccc3F)CC2)cc1`, the inhibition was -13.7% (inactive).

On to `CCCOc1ccc(N2CC(C(=O)Nc3ccccn3)CC2=O)cc1` (stereo not given), for which the inhibition is -12.1% (inactive). Under `COc1ccc(NC(=O)/C(Cl)=C(/Cl)S(=O)Cc2ccc(C)cc2)cn1` (stereo not given) stands 89.8% (active); under `COc1ccc(C(=O)NCC(=O)N/N=C/c2ccc([N+](=O)[O-])o2)cc1OC`, -1.61% (inactive). Under `O=C(Cc1c(Cl)cccc1Cl)NC1CC1` stands 14.9% (inactive); under `COc1ccc(CCNC(=O)C2CCCN(S(=O)(=O)c3ccc(OC)cc3)C2)cc1` (stereo not given), 12.2% (inactive). As for `Nc1nc(SCC(=O)NNc2c(Cl)cc(Cl)cc2Cl)n[nH]1`, the figure is -14.8% (inactive); as for `CSCCC(NC(=O)COc1ccccc1)C(=O)OCCOc1ccc(Br)cc1` (stereo not given), 0.665% (inactive); as for `O=C(CSc1nnnn1C1CCCC1)N1CCCCC1`, -7.07% (inactive). Consider `Cc1ccc(OCCCC(=O)Nc2ccc(N3CCOCC3)cc2)cc1`, for which the inhibition was 11.8% (inactive). Take `O=C1Nc2ccc(Br)cc2/C1=N/N=C/C1=C(N2CCOCC2)C(=C\c2ccccc2)/CC1`: the inhibition was 46.4% (active). `COc1cc2ccccc2cc1C(=O)Nc1nc(C)c(C(C)=O)s1`: the inhibition is 1.17% (inactive). As for `Cc1ccc(C(=O)OC2=CC(=O)CC(C)(C)C2)cc1`, the inhibition is -13.7% (inactive). As for `CC(=O)Nc1ccc(NC(=O)CSC2=NS(=O)(=O)c3ccccc3N2)cc1`, the figure is 17.4% (inactive); as for `O=C(C1CC(=O)N(c2ccc(Br)cc2)C1)N1CCCC1` (stereo not given), -9.51% (inactive); as for `CCOC(=O)[C@H]1CCC[C@@H](NS(=O)(=O)c2ccc(NC(C)=O)cc2)C1`, 6.91% (inactive). Under `O=C(Nc1cc(=O)[nH]c2ncnn12)c1ccccc1Cl` stands 2.3% (inactive). Under `Cc1cc(Cl)nc(NC(=O)Nc2cccc(Cl)c2)n1` stands 12.4% (inactive); under `O=C(CCc1nc2ccccc2c(=O)[nH]1)OCC(=O)c1cccc(Cl)c1`, 46% (active). In the case of `O=[N+]([O-])c1cc(S(=O)(=O)CCCN2CCOCC2)ccc1F`, the inhibition was -24.6% (inactive). Under `Cc1csc(NC(=S)Nc2cccc(Cl)c2)n1` stands 40.6% (active); under `Cc1c(C(=O)N2CCCc3ccccc32)sc2nc(-c3ccccc3)cn12`, 21% (inactive). As for `COCCn1c(SCC(=O)Nc2ccccc2F)nc2c(c1=O)SCC2`, the figure is 10.3% (inactive); as for `COc1ccc(-n2nc(C(=O)NCC(=O)N3CCC(C(N)=O)CC3)c3ccccc3c2=O)cc1OC`, -0.314% (inactive); as for `COc1cc2c(cc1OC)C(C)N(S(=O)(=O)c1cnc(Cl)c(Cl)c1)CC2` (stereo not given), -23.5% (inactive).

With `Cc1cc(/C=N/NC(=O)CC2(C)OCCO2)c(C)n1-c1ccc(Cl)c(Cl)c1`, the inhibition was -22.8% (inactive). As for `O=C(NC(=S)Nc1ccc(Cl)c(C(=O)O)c1)c1cncc(Br)c1`, the figure is 35.2% (inactive); as for `COc1cccc2sc(Nc3nc(C)c(C(C)=O)s3)nc12`, 60.9% (active). For `S=C(NNC(=S)NC1CC2CCC1C2)NC1CC2C=CC1C2` (stereo not given), the inhibition was 40.2% (active). Under `O=C(CC1SC(=Nc2ccccc2)N(Cc2ccccn2)C1=O)Nc1cccc(Cl)c1` (stereo not given) stands 0.604% (inactive); under `Cc1cccc(NC(=O)Cc2ccc(Br)cc2)n1`, -4.98% (inactive). Under `N#CCCN(CCC#N)c1nnc(-c2ccccc2)s1` stands 1.67% (inactive); under `COc1ccc(NC(C)=O)cc1NC(=O)CN1CCN(C2c3ccccc3-c3ccccc32)CC1`, -6.9% (inactive). For `COc1ccc(-c2csc(NC(=O)COC(=O)Cc3ccc(Cl)cc3Cl)n2)cc1`, the inhibition is 4.6% (inactive). Under `CC(CN1CCOCC1)OC(=O)c1ccc(C(C)(C)C)cc1` (stereo not given) stands 77% (active); under `COc1ccc(NC(=O)CCCC(=O)c2ccccc2)cc1`, -8.49% (inactive). As for `CC(C)(C)c1cc(C(=O)NN)n(Cc2ccc(Cl)cc2Cl)n1`, the figure is -15% (inactive). As for `CC(=O)Nc1ccc(S(=O)(=O)Nc2nc3n(n2)C(c2ccccc2)CC(=O)N3)cc1` (stereo not given), the figure is -9.74% (inactive).

On to `CC(C)NC(=O)C(c1ccc(F)cc1)N(C(=O)CCC(=O)Nc1ccccn1)c1ccccc1F` (stereo not given), for which the inhibition is 21.5% (inactive). Under `Cc1ccc(NC(=S)N(CCCN2CCCC2)Cc2cccn2Cc2ccc(Cl)cc2)cc1` stands -11.3% (inactive). As for `Cc1cc(CNCc2c(C(=O)N(C)Cc3ccccc3)nc3ccccn23)nn1C`, the figure is 12.9% (inactive). Under `CC(CN1CCOCC1)OC(=O)c1ccc(Cl)cc1Cl` (stereo not given) stands -5.38% (inactive); under `CCCc1nc2oc3c(OCC)ncnc3c2c2c1COC(C)(C)C2`, 1.23% (inactive); under `CC(Oc1ccccc1F)C(=O)NN` (stereo not given), -7.83% (inactive). As to `COc1ccc(-c2csc(Cc3nc(O)cs3)n2)cc1`, the inhibition is 66.3% (active). As for `O=C(c1ccccc1F)N(Cc1ccccc1)Cc1ccccc1`, the figure is -6.53% (inactive); as for `CCOc1ccc(NS(=O)(=O)c2ccc(Cl)c(C(=O)N(C)Cc3cccnc3)c2)cc1`, 6.06% (inactive); as for `O=C(CN(C(=O)CNC(=O)c1cccs1)c1cccc(F)c1)NC1CCCCC1`, 15.9% (inactive). `COc1ccc(O)c(/C=N/N=C/c2cccc([N+](=O)[O-])c2)c1`: the inhibition was 15.6% (inactive). As for `CSCCC(NC(=O)COc1ccccc1)C(=O)OCCOc1ccc(F)cc1` (stereo not given), the figure is 4.85% (inactive).

On to `CC(Oc1ccc(F)cc1)C(=O)Nc1cc(S(=O)(=O)N2CCOCC2)ccc1N1CCN(C)CC1` (stereo not given), for which the inhibition is 11.7% (inactive). Under `COc1cccc(CC2(CO)CCN(Cc3cnc(-c4cccc(C)c4)nc3)CC2)c1` stands -17.4% (inactive); under `CCOc1cccc2c1OC1(CCCCC1)N1N=C(c3cccnc3)CC21` (stereo not given), -4.03% (inactive).
